# Source: PubChem BioAssay
# Pf growth 96h: inhibits malaria parasite growth, 96 h | Potency, µM (doses to about 28.7 µM), for inactives: at the top dose activity change, negative = inhibition, most hits filed as inhibitors | P. falciparum luciferase reporter growth, 96 h | 6.9% of 320,000 active; note: potency is the fitted concentration of half-maximal effect; % is set by controls: 0 for no effect and ±100 for the full control effect
#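 Two parasite generations (96 h, 37 C, 5% CO2) of compound exposure in infected erythrocytes (0.05% parasitemia, 2% hematocrit). Luciferase-reporter P. falciparum; decreased luminescence indicates inhibited growth, aimed at apicoplast-acting delayed death.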
# Shiga toxin inh: blocks Shiga toxin action in Vero cells. 9.2% of 290,000 active. inhibition, % at 38.7 µM. Vero cells, Shiga toxin protein synthesis inhibition reporter. AID 2315; in the data active = inhibition mostly above about 28%, no sharp cut-off; inactive = mostly below about 43%; note: 0% is about no effect
# CHX counter: counter-screen for Shiga toxin inhibitors: cycloheximide protein synthesis inhibition; cell reporter, cycloheximide protein synthesis inhibition counterscreen; max response, %; 12% of 300,000 active; in the data active = max response mostly above about 13%, no sharp cut-off; inactive = mostly below about 14%; note: read at 38.3 µM for the half of the compounds with a filed dose; 0% is about no effect
# NS1 inh: influenza NS1 inhibition; Potency, µM (highest dose often 46.1 µM), without a hit: at the highest dose activity, positive = more growth; AID 2326; 0.4% of 270,000 active; calls by dose curve; note: potency is the fitted concentration of half-maximal effect; actives are rising curves; nearly all actives have a fitted effect of over 50% in size
#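 S. cerevisiae expressing influenza A NS1, grown in glucose, washed, then diluted 1:100 into pH 6.0 -URA galactose medium with 23 nl compound. Growth recovery read as OD600; NS1-free strain serves as control.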
# Pf growth 48h: P. falciparum growth inhibition at 48 hours (one generation); P. falciparum luciferase growth in erythrocytes, 48 h; Potency, µM (titrated, usually from 28.7 µM), for inactives: at the top dose activity change, negative = inhibition, most hits filed as inhibitors; 5.9% of 310,000 active; AID 504832; note: potency is the fitted concentration of half-maximal effect; % is set by controls: 0 for no effect and ±100 for the full control effect
#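 Luminescence readout; reporter = integrated firefly luciferase in P. falciparum. RBC culture at 2% hematocrit, 0.1% parasitemia final, 37 C/5% CO2; decreased signal taken as growth inhibition.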
# The depositor's hits bear a star; ? = inconclusive; nt = no result shown; [ ] = dose if it differs, or a comment. Rows were chosen to be rich in hits. Some 21% of all compounds tested hit in one or more screens of this group. Unless noted, calls come from the whole dose curve; as a rule, active = well fitted inhibition curve with a large enough effect; inconclusive = small, poorly fitted or top-dose-only effect, or another doubt; inactive = no such curve, though single readings can be large or run the other way.
SMILES,Pf growth 96h,Shiga toxin inh,CHX counter,NS1 inh,Pf growth 48h
CC(C)Cn1c(N)c(C(=O)COC(=O)C2Cc3ccccc3CN2S(C)(=O)=O)c(=O)n(C)c1=O (stereo not drawn),?,nt,nt,nt,12µM*
CC(=O)NN1C(=O)c2ccc3c4c(ccc(c24)C1=O)C(=O)N(NC(C)=O)C3=O,?,-11,-5,19%,?
COC(=O)c1cc(NC(=O)CN2CCOCC2)cc(C(=O)OC)c1,0%,-13,1,4%,?
Cc1ccc(C(=O)/C=C/c2cn(CN3CCN(C)CC3)c3ccccc23)cc1,nt,85*,35*,-17%,35%
CCCCNC(=O)C1CCC(CNS(=O)(=O)c2ccc(C)cc2)CC1 (stereo not drawn),53%,11,-2,nt,-16%
CC[n+]1c(/C=C/C=C/N(C(C)=O)c2ccccc2)sc2ccccc21,9.3µM*,25,10,?,4.7µM*
NC1=NC(c2cccnc2)n2c(nc3ccccc32)N1 (stereo not drawn),31%,-1,4,3%,0%
Cc1ccc(NC(=S)NN2CCOCC2)c(C)c1,15µM*,-28,-2,1%,19%
COc1ccc(OCc2cc(C(=O)N(C)Cc3cnccn3)no2)c(Cl)c1,?,78*,46*,-1%,69%
COc1ccc(C(=O)CCC(=O)NCc2cc(OC)cc(OC)c2)cc1,1%,17,-4,2%,?
Cc1ccc(C(=O)NCC(=O)NCC(=O)OCc2ccc(Cl)cc2)cc1,?,4,-2,-5%,20%
CCOC(=O)c1c(C)[nH]c(C(=O)OCc2ccc(F)cc2)c1C,158%,72*,50*,1%,182%
CC(C)(C)c1ccc(S(=O)(=O)N2CCc3nc4ccccc4c(C(=O)O)c3C2)cc1,-7%,-8,-1,-1%,-20%
COc1ccc(CCNC(=O)c2cc(-c3ccc(C)cc3O)n[nH]2)cc1OC,7.4µM*,-4,5,6%,nt
CCN1CCN(Cc2c(O)ccc3c(=O)c(-c4ccccc4OC)coc23)CC1,nt,-8,-3,6%,?
Cn1c(SCC(=O)N2CCCc3ccccc32)nnc1-c1c[nH]c2ccccc12,-12%,-12,-2,-37%,13µM*
O=C(OCC(=O)c1ccc(Cl)cc1Cl)c1cnccn1,9%,-4,-4,-2%,24%
COc1ccc(NC(=O)CC2C(=O)N(C)C(=S)N2Cc2ccco2)cc1 (stereo not drawn),294%,-11,-2,6%,-7%
CCOC(=O)C1CCCN(C(=O)c2ccc3[nH]c4c(c3c2)CC(C)CC4)C1 (stereo not drawn),?,nt,nt,nt,9.3µM*
Cc1ccc(N2C(=O)NC(=O)C3(Cc4ccccc4N4CCCC43)C2=O)cc1 (stereo not drawn),?,-4,-3,?,-27%
C/C=C1\COC(C(=O)NC)(C(F)(F)F)C=C1C=C1CCCCC1 (stereo not drawn),nt,15,19,nt,nt
N#C/C(=C/c1cccs1)c1nc2ccccc2[nH]1,?,64*,65*,-20%,?
Nc1cc(N)nc(SCC(=O)N2CCc3ccccc32)n1,?,58*,30*,21%,nt
Cc1ccc2c(CNCc3ccccc3)cc(=O)oc2c1,?,17,3,-3%,-28%
COc1ccc(CC(=O)NNC(=O)c2c(-c3ccccc3Cl)noc2C)cc1OC,0%,-1,-2,0%,-19%
SMILES,Pf growth 96h,Shiga toxin inh,CHX counter,NS1 inh,Pf growth 48h
O=C(Nc1ccnn1C1CCN(C(=O)c2ccccc2C(F)(F)F)CC1)C1CC1,2%,40,27*,?,-15%
Cn1c(SCC(=O)c2ccccc2)nnc1-c1cccc(N)c1,3%,65,29*,3%,nt
Nn1c(SCC(=O)Nc2ccccc2Br)nnc1-c1ccco1,-5%,-14,-8,7%,-10%
O=C(O)COc1ccc(C(=O)c2cccs2)c(Cl)c1Cl,3.8µM*,-6,-2,nt,7%
CCOC(=O)c1c(C)[nH]c(C(=O)OCCOc2ccc(Cl)cc2)c1C,63%,-7,0,8%,34%
C/C(=N\NC(=O)c1sccc1-n1cccc1)c1cccs1,34%,54*,19,nt,-2%
N/C(=N\OC(=O)Cc1cccs1)c1ccc(Cl)cc1,53%,41*,31*,7%,37%
Cc1cc(C)nc(SCc2nnc(SCC(=O)N3CCOCC3)o2)n1,7.4µM*,21,-1,1%,29%
